CHX counter: counter-screen hit for Shiga toxin inhibitors, cycloheximide; 300,000 compounds, 12% hits; cell reporter, cycloheximide protein synthesis inhibition counterscreen; max response, %; AID 2314; in the data active means max response mostly above about 13%, no sharp cut-off; inactive means mostly below about 14%; further: read at 38.3 µM for the half of the compounds with a filed dose; 0% is about no effect
Shiga inhibitor: inhibitors of Shiga toxin in Vero cells. Vero cells, Shiga toxin protein synthesis inhibition reporter. inhibition, % at 38.7 µM. 290,000 compounds, 9.2% hits. AID 2315; in the data active means inhibition mostly above about 28%, no sharp cut-off; inactive means mostly below about 43%; further: 0% is about no effect
HCMV inh: inhibitors of human cytomegalovirus; HFF cells, HCMV-luciferase reporter, 72 h; hits give low values; 410,000 compounds, 4.5% hits; activity change, negative = inhibition, % at 57.5 µM; in the data active means activity change below about -60%; inconclusive means no clear call, values can overlap the other calls; inactive means above about -39%; further: on the % scale 0 is the no-effect control and ±100 the full control effect
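Luciferase read-out from HCMV-luciferase-infected HFFs (MOI 1 PFU/cell) 72 h post infection at 37C; compounds added after 16 h cell attachment; activity normalized between buffer-only basal and Salinomycin (10uM) inhibitor controls.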
Pf growth 48h: P. falciparum growth inhibition at 48 hours (one generation). P. falciparum luciferase growth in erythrocytes, 48 h. 310,000 compounds, 5.9% hits. Potency, µM (top dose mostly 28.7 µM), inactives show at the highest dose activity change, negative = inhibition, actives largely listed as inhibitors; further: potency means the concentration at half of the fitted maximal effect; on the % scale 0 is the no-effect control and ±100 the full control effect
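First compound was added to culture medium, then infected red cells at 0.1% parasitemia and 2% hematocrit (final). After incubation at 37 C under 5% CO2, luciferase detection reagent was dispensed and light output recorded.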
Pf growth 96h: inhibits malaria parasite growth, 96 h | P. falciparum luciferase reporter growth, 96 h | Potency, µM (series often up to 28.7 µM), inactives show top-dose activity change, negative = inhibition, usual class: inhibitors | 320,000 compounds, 6.9% hits | AID 504834; further: potency means the concentration at half of the fitted maximal effect; on the % scale 0 is the no-effect control and ±100 the full control effect
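Cell-based qHTS: luciferase-tagged P. falciparum in erythrocytes (2% hematocrit, 0.05% parasitemia final) incubated with compounds for 96 hours, 37 C, 5% CO2; luciferase detection reagent then added and luminescence measured.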
An asterisk follows results filed as active. Sampled rows, rich in hits. Any-hit rate of the full collection: about 20%. Unless noted, the call rests on the fitted dose curve; in most records, active means well fitted inhibition curve with a large enough effect; inconclusive means small, poorly fitted or top-dose-only effect, or another doubt; inactive means no such curve, though single readings can be large or run the other way.

Cc1ccc(NC(=O)N2CCC(N3CCN(Cc4ccccc4)C(=O)C3=O)CC2)cc1Cl was read as HCMV inh 4.
CC(=O)NC(c1cc(Cl)c2ccccc2c1O)C(C)C (centres undefined) was read as HCMV inh -9, Pf growth 48h inconclusive and Pf growth 96h inconclusive.
For CCOc1cc(NC(=S)NCCCN(C)C)c(OCC)cc1NC(=O)c1cccs1 the results were CHX counter 2, Shiga inhibitor -12, HCMV inh -64*, Pf growth 48h inconclusive and Pf growth 96h -14%.
`COc1ccc(C2C=C(C)Nc3nc4ccccc4n32)cc1` (centres undefined) gave CHX counter 43*, Shiga inhibitor 111*, HCMV inh 36, Pf growth 48h 17% and Pf growth 96h 50%.
For Cc1ccc(C2=NN3C(C2)c2ccccc2OC32C(=O)Nc3ccccc32)cc1 (centres undefined) the results were CHX counter 42*, Shiga inhibitor 78*, HCMV inh 184, Pf growth 48h -33% and Pf growth 96h -20%.
For O=C(Nc1ccc(-c2noc(CCc3ccccc3)n2)cc1)c1cccnc1 the results were CHX counter 27*, Shiga inhibitor 40*, HCMV inh inconclusive, Pf growth 48h inconclusive and Pf growth 96h 27%.
`O=C1Cc2ccccc2N1c1c(Cl)cccc1Cl` gave CHX counter -3, Shiga inhibitor 3, HCMV inh -29, Pf growth 48h -29% and Pf growth 96h 3.3µM*.
Screening CCOC(=O)/C(=N\Nc1ccc(Br)cc1)N1CCN(c2ccccc2OC)CC1 returned CHX counter 1, Shiga inhibitor 24, HCMV inh 6, Pf growth 48h 15µM* and Pf growth 96h inconclusive.
For CSc1ccc(C2c3[nH]c4ccccc4c3CCN2C(=O)CCc2ccccc2)cc1 (centres undefined) the results were HCMV inh -79*.
COc1ccccc1-c1c(C(F)(F)F)oc2c(CN(C)C)c(O)ccc2c1=O was read as CHX counter -4, Shiga inhibitor -11, HCMV inh 9, Pf growth 48h inconclusive and Pf growth 96h inconclusive.
Screening O=C1C(c2ccc(F)cc2)N(CCc2ccc(Cl)cc2)C(=O)CN1C1CCCCCC1 (centres undefined) returned HCMV inh -82*.
Screening Cc1ccc(-c2nc3ccccc3s2)cc1NC(=O)c1cc(-n2cnnc2)ccc1Cl returned CHX counter 38*, Shiga inhibitor 85*, HCMV inh 100, Pf growth 48h 126% and Pf growth 96h inactive.
For C/C=C(\C)C(=O)Nc1cccc(C2=NOC3(C2)C[C@@H](C(N)=O)N(C(=O)c2cc([N+](=O)[O-])cc([N+](=O)[O-])c2C)C3)c1 (some centres undefined) the results were CHX counter -5, Shiga inhibitor -8, HCMV inh -7, Pf growth 48h inconclusive and Pf growth 96h inconclusive.
Screening O=C(NC1(C(F)(F)F)Oc2ccccc2O1)N1CCC2(CC1)OCCO2 returned CHX counter -2, Shiga inhibitor 12, HCMV inh 41, Pf growth 48h -15% and Pf growth 96h inconclusive.
Cn1c2ccccc2c(=O)c2c(=O)n(Cc3ccccc3)c(-c3ccc(F)cc3)nc21 was read as CHX counter -2, Shiga inhibitor -11, HCMV inh -19, Pf growth 48h inconclusive and Pf growth 96h 5.2µM*.
For COc1ccc(Br)c(C(=O)Nc2nc3ccccc3[nH]2)c1 the results were CHX counter 54*, Shiga inhibitor 69*, HCMV inh -18, Pf growth 48h 83% and Pf growth 96h 127%.
CN(C)/C=C(\C#N)C(=O)Nc1ccccc1 was read as CHX counter 32*, Shiga inhibitor 57*, HCMV inh -22, Pf growth 48h 77% and Pf growth 96h 313%.
Screening CC1CCN(c2ccc(NC(=O)c3ccc(Br)o3)cc2)CC1 returned CHX counter 28*, Shiga inhibitor 65*, HCMV inh 58, Pf growth 48h -7% and Pf growth 96h inconclusive.
`CC(=O)N1N=C(c2ccccc2)CC1c1cn(C)c2ccccc12` (centres undefined) gave CHX counter 52*, Shiga inhibitor 115*, HCMV inh 85, Pf growth 48h 31% and Pf growth 96h 22%.
COc1cc(OC)cc(-c2c(-c3cccs3)c3cc(-c4ccc(OC)c(F)c4)ccc3n2C)c1 was read as HCMV inh -31, Pf growth 48h inconclusive and Pf growth 96h inconclusive.
Cc1nn(CC(=O)N2CCCc3ccccc32)c(C)c1[N+](=O)[O-] was read as CHX counter 28*, Shiga inhibitor 31, HCMV inh -26, Pf growth 48h 30% and Pf growth 96h inconclusive.
O=C(Nc1ccccc1)C(CCCCN1C(=O)c2ccccc2C1=O)N1C(=O)c2ccccc2C1=O (centres undefined) was read as HCMV inh -24.
COc1cc(CC(=O)O)c(C(C)=O)cc1OC was read as CHX counter -2, Shiga inhibitor -11, HCMV inh -9, Pf growth 48h 7% and Pf growth 96h 3.7µM*.
O=C(O)c1cn(-c2ccc(F)cc2)c2cc(N3CCNCC3)c(F)cc2c1=O was read as HCMV inh -1, Pf growth 48h inconclusive and Pf growth 96h 3.4µM*.
COc1ccccc1-c1ccc(SCc2ccc(C)cc2)nn1 was read as CHX counter 32*, Shiga inhibitor 76*, HCMV inh 47, Pf growth 48h 100% and Pf growth 96h 91%.
Screening COc1ccc(C2C(C#N)=C(N)Nc3nc4ccccc4n32)cc1 (centres undefined) returned CHX counter 27*, Shiga inhibitor 26*, HCMV inh -29, Pf growth 48h 10% and Pf growth 96h 33%.
`CCOC1=C2[C@@H](CN(S(=O)(=O)c3ccccc3C)[C@H]2c2ccc(Cl)cc2)[C@H]2C(=O)NC(=O)[C@H]2C1` gave HCMV inh -76*.
`CCOc1ccccc1CNC(=O)c1oc2ccc3c(c2c1C)C(=O)CC(C)(C)O3` gave HCMV inh 4.
Screening CCCCn1nnnc1C(c1cc2ccccc2o1)N(CCC#N)Cc1ccccc1 (centres undefined) returned HCMV inh 1.
Screening COc1ccc(/C=C2\C(=O)ON=C2c2ccccc2)cc1 returned CHX counter 15, Shiga inhibitor 18, HCMV inh 0 and Pf growth 96h 14%.
Screening CC(C)Cn1nc(C(=O)Nc2cccc(C(=O)NC3CC3)c2)c2ccccc2c1=O returned HCMV inh 1, Pf growth 48h inconclusive and Pf growth 96h inconclusive.
Cc1cc(N2CCCCC2)nc2ccc(NC(=O)c3cccc(Cl)c3)cc12 was read as HCMV inh -62*.
For CC(=O)c1cc2ccccc2oc1=O the results were HCMV inh -40, Pf growth 48h 8% and Pf growth 96h -16%.
Screening O=C(CCc1ccccc1)NNC(=S)NC(=O)c1ccccc1 returned CHX counter 14, Shiga inhibitor 12, HCMV inh -101*, Pf growth 48h inconclusive and Pf growth 96h inconclusive.
Screening CC(=O)N1CCc2c(sc(NC(=O)CSc3ccccc3)c2-c2nc3ccccc3s2)C1 returned CHX counter -5, Shiga inhibitor 27 and HCMV inh -97*.
Screening COc1ccc(NC(=O)CSc2nc3c(sc4ccccc43)c(=O)n2CCCN2CCCC2)cc1 returned CHX counter 5, Shiga inhibitor -4, Pf growth 48h 13µM* and Pf growth 96h inconclusive.
Screening CNC(=O)c1cc(NC(=O)N(CCC#N)CCN(C(=O)NC(Cc2ccccc2)C(=O)NC(CC(C)C)C(=O)NC)c2ccccc2)ccc1OC (centres undefined) returned HCMV inh -24.

High-throughput results from PubChem BioAssay.
